The text below walks through data of PubChem BioAssay (EPA / NIEHS).

Holding throughout (details): mRNA level, 48 h; actives raise or lower the signal
Read-out in one test: BCL2L11 (gene 10018)
Kind of test: LTEA_HepaRG_BCL2L11: Life Technologies and Expression Analysis (LTEA) Assay for Bcl-2 (BCL2L11) gene using HepaRG (AID 2283473). Put shortly: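 Human hepatic HepaRG cultures are treated 48 h with test chemicals (maximum 100 uM, 0.5% DMSO vehicle). Expression of BCL2L11 is measured by qRT-PCR against ACTB, GAPDH and POLR2A, with activity in either direction scored relative to vehicle.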

Read-out in test [1]: Apolipoprotein A-V (APOA5) gene, APOA5 (gene 116519)
Description: LTEA_HepaRG_APOA5: Life Technologies and Expression Analysis (LTEA) Assay for Apolipoprotein A-V (APOA5) gene using HepaRG (AID 2283474). Put shortly:
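Concentration-response of APOA5 expression in HepaRG: eight half-log doses to 100 uM, 48 h, qRT-PCR normalized to ACTB/GAPDH/POLR2A, bidirectional fitting with 0.5% DMSO as baseline.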

Read-out in test [2]: Apoptosis regulator Bcl-2 (Homo sapiens) (UniProt P10415)
Description: LTEA_HepaRG_BCL2: Life Technologies and Expression Analysis (LTEA) Assay for Bcl-2 gene using HepaRG (AID 2283475). Put shortly:
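Differentiated HepaRG cells in serum-free induction medium were exposed for 48 h to eight half-log concentrations up to 100 uM in 0.5% DMSO, in duplicate. BCL2 mRNA was quantified by TaqMan qRT-PCR normalised to ACTB, GAPDH and POLR2A, with bidirectional fitting versus DMSO.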

Read-out in test [3]: Bcl-2 (BID) gene, BID (gene 637)
Description: LTEA_HepaRG_BID: Life Technologies and Expression Analysis (LTEA) Assay for Bcl-2 (BID) gene using HepaRG (AID 2283476). Put shortly: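 Differentiated HepaRG cells in serum-free induction medium were exposed in duplicate for 48 h to eight half-log concentrations up to 100 uM in 0.5% DMSO. BID mRNA was quantified by qRT-PCR, normalized to ACTB, GAPDH and POLR2A.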

Read-out in another test: Caspase-3 (Homo sapiens) (UniProt P42574)
Description: LTEA_HepaRG_CASP3: Life Technologies and Expression Analysis (LTEA) Assay for cysteine-aspartic acid protease (CASP3) using HepaRG (AID 2283477). Put shortly: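 Transcript-level assay: CASP3 mRNA in human HepaRG after 48 h treatment, eight half-log concentrations from 100 uM in 0.5% DMSO, quantified by qRT-PCR.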

Read-out in test [4]: Cytochrome P450 (CYP24A1), CYP24A1 (gene 1591)
Description: LTEA_HepaRG_CYP24A1: Life Technologies and Expression Analysis (LTEA) Assay for Cytochrome P450 (CYP24A1) using HepaRG (AID 2283478). Put shortly:
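Gene expression of CYP24A1 by TaqMan qRT-PCR in HepaRG after 48 h treatment, highest concentration 100 uM; activity fitted in both directions relative to DMSO vehicle.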

Read-out in test [5]: Cytochrome P450 (CYP1A2), CYP1A2 (gene 1544)
Kind of test: LTEA_HepaRG_CYP1A2: Life Technologies and Expression Analysis (LTEA) Assay for Cytochrome P450 (CYP1A2) using HepaRG (AID 2283479). Put shortly: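 In duplicate wells, HepaRG cultures maintained in 0.5% DMSO were treated 48 h across an 8-point, half-log series topping at 100 uM; phenobarbital (1 mM) served as induction control. Expression was read by qRT-PCR.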

Read-out in test [6]: cysteine-aspartic acid protease (CASP8), CASP8 (gene 841)
Description: LTEA_HepaRG_CASP8: Life Technologies and Expression Analysis (LTEA) Assay for cysteine-aspartic acid protease (CASP8) using HepaRG (AID 2283480). Put shortly: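 HepaRG, 48 h exposure, duplicate wells; 8 conc, half-log from 100 uM, 0.5% DMSO. Serum-free induction medium. CASP8 mRNA by TaqMan qRT-PCR, norm. ACTB/GAPDH/POLR2A; gain/loss fitted vs DMSO.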

Read-out in test [7]: Cytochrome P450 (CYP2B6), CYP2B6 (gene 1555)
Description: LTEA_HepaRG_CYP2B6: Life Technologies and Expression Analysis (LTEA) Assay for Cytochrome P450 (CYP2B6) using HepaRG (AID 2283481). Put shortly: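 Human HepaRG, 48 h dosing, 0.5% DMSO vehicle, top dose 100 uM. CYP2B6 transcript by qRT-PCR, housekeeping-normalized, bidirectional curve fit.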

Read-out in test [8]: Cytochrome P450 2C19 (Homo sapiens) (UniProt P33261)
Description: LTEA_HepaRG_CYP2C19: Life Technologies and Expression Analysis (LTEA) Assay for CYP2C19 using HepaRG (AID 2283482). Put shortly:
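Endpoint: CYP2C19 mRNA change, bidirectional fit vs 0.5% DMSO. Cells: HepaRG, 48 h exposure, eight-point series topping at 100 uM. Quantitation: qRT-PCR normalized to ACTB, GAPDH, POLR2A.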

Read-out in a further test: CYP2C9 (gene 1559)
Kind of test: LTEA_HepaRG_CYP2C9: Life Technologies and Expression Analysis (LTEA) Assay for CYP2C9 using HepaRG (AID 2283484). Put shortly: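 Cells plated 48 h, switched to serum-free induction medium, then treated in duplicate for 48 h at eight concentrations (max 100 uM, 0.5% DMSO). RNA then analysed by qRT-PCR for CYP2C9; curves fitted in both directions relative to DMSO.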

Read-out in the next test: CYP2E1 (gene 1571)
Description: LTEA_HepaRG_CYP2E1: Life Technologies and Expression Analysis (LTEA) Assay for CYP2E1 using HepaRG (AID 2283485). Put shortly: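 HepaRG cells in serum-free induction medium exposed 48 h to test chemicals, 8 half-log concentrations up to 100 uM in 0.5% DMSO, duplicate. CYP2E1 mRNA by qRT-PCR, normalized to ACTB, GAPDH, POLR2A; bidirectional fit versus DMSO.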

Read-out in the next test: CYP4A11 (gene 1579)
Description: LTEA_HepaRG_CYP4A11: Life Technologies and Expression Analysis (LTEA) Assay for CYP4A11 using HepaRG (AID 2283486). Put shortly: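 Human hepatic HepaRG cultures receive duplicate 48 h exposures across a concentration-response series topping at 100 uM. Expression changes in CYP4A11 are measured by qRT-PCR relative to DMSO controls.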

Read-out in test [9]: DNA damage-inducible transcript 3 (DDIT3), DDIT3 (gene 1649)
Description: LTEA_HepaRG_DDIT3: Life Technologies and Expression Analysis (LTEA) Assay for DNA damage-inducible transcript 3 (DDIT3) using HepaRG (AID 2283488). Put shortly: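 Differentiated human HepaRG cells in serum-free induction medium were exposed in duplicate for 48 h to 8 concentrations (top 100 uM, half-log steps, 0.5% DMSO). DDIT3 mRNA measured by TaqMan qRT-PCR, normalized to ACTB/GAPDH/POLR2A; bidirectional fit versus DMSO.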

Read-out in test [10]: Pro-epidermal growth factor (Homo sapiens) (UniProt P01133)
Description: LTEA_HepaRG_EGF: Life Technologies and Expression Analysis (LTEA) Assay for Epidermal growth factor (EGF) using HepaRG (AID 2283489). Put shortly: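 Concentration-response mRNA assay: HepaRG cells dosed 48 h (max 100 uM, 0.5% DMSO), EGF measured by qRT-PCR and normalized to ACTB/GAPDH/POLR2A.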

Read-out in test [11]: Early growth response protein 1 (EGR1) transcription factor, EGR1 (gene 1958)
Kind of test: LTEA_HepaRG_EGR1: Life Technologies and Expression Analysis (LTEA) Assay for Early growth response protein 1 (EGR1) transcription factor using HepaRG (AID 2283490). Put shortly: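 Read-out is EGR1 mRNA level by qRT-PCR, normalized to three housekeeping genes and analysed for gain or loss of signal against 0.5% DMSO. Source cells: human HepaRG, treated 48 h at up to 100 uM in half-log dilutions.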

Read-out in test [12]: Ezrin (EZR), EZR (gene 7430)
Kind of test: LTEA_HepaRG_EZR: Life Technologies and Expression Analysis (LTEA) Assay for Ezrin (EZR) using HepaRG (AID 2283491). Put shortly:
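Gain or loss of EZR mRNA is scored relative to 0.5% DMSO in human HepaRG cultures treated 48 h with test chemicals in duplicate, eight half-log concentrations from 100 uM.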

Read-out in test [13]: Cytochrome P450 3A7 (Homo sapiens) (UniProt P24462)
Description: LTEA_HepaRG_CYP3A7: Life Technologies and Expression Analysis (LTEA) Assay for CYP3A7 using HepaRG (AID 2283492). Put shortly: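 qRT-PCR of CYP3A7 in HepaRG lysates after 48 h treatment; concentration-response (8 points, max 100 uM) analysed bidirectionally relative to 0.5% DMSO controls.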

Read-out in the next test: CYP2C8 (gene 1558)
Kind of test: LTEA_HepaRG_CYP2C8: Life Technologies and Expression Analysis (LTEA) Assay for CYP2C8 using HepaRG (AID 2283483). Put shortly: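 CYP2C8 mRNA induction or loss, by qRT-PCR normalized to ACTB/GAPDH/POLR2A, is read in HepaRG cells after 48 h treatment. Concentrations run from 100 uM down in half-log dilutions, with 0.5% DMSO as vehicle and baseline.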

Molecules are shown by their SMILES. Activity calls are given as the source filed them. Rule for the calls: active = hit-call score of the fitted dose curve at least 0.9, where 1 is the maximum; inactive = score below 0.9.

Sequence of Caspase-3 (Homo sapiens) (P42574 whole entry, looked up): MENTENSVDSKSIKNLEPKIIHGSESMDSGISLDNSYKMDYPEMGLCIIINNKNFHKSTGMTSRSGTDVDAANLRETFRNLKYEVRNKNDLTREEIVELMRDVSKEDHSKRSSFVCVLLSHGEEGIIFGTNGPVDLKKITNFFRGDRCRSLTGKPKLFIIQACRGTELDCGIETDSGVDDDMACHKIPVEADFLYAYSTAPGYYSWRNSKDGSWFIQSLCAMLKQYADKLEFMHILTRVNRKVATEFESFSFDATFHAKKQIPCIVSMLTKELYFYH
Sequence of Cytochrome P450 3A7 (Homo sapiens) (P24462 whole entry, looked up): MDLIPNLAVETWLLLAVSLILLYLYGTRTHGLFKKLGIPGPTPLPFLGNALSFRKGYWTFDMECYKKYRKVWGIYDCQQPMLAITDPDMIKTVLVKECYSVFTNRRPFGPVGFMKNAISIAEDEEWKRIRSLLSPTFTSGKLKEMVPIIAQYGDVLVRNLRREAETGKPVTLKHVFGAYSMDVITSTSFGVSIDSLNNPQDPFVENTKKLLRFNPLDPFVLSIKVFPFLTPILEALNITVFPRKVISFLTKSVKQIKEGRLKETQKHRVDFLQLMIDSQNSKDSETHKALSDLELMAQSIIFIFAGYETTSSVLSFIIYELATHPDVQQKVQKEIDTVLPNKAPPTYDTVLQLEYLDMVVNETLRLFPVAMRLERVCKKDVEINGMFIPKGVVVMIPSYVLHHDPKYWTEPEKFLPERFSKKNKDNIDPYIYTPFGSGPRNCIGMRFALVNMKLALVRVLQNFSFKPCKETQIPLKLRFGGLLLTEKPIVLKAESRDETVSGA
Sequence of Cytochrome P450 2C19 (Homo sapiens) (P33261 whole entry, looked up): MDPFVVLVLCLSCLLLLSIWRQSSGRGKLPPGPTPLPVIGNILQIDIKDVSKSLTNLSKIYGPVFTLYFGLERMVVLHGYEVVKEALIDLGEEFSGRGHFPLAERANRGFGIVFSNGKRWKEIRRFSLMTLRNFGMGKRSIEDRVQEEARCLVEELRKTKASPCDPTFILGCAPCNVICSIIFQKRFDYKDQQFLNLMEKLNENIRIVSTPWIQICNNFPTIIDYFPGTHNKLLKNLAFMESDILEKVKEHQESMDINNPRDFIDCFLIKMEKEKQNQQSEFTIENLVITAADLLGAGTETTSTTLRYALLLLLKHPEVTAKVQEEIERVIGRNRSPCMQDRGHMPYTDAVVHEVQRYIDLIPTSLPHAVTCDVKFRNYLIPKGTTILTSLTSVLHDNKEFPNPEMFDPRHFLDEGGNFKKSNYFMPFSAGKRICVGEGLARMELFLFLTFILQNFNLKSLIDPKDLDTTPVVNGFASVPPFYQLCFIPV
Sequence of Apoptosis regulator Bcl-2 (Homo sapiens) (P10415 whole entry, looked up): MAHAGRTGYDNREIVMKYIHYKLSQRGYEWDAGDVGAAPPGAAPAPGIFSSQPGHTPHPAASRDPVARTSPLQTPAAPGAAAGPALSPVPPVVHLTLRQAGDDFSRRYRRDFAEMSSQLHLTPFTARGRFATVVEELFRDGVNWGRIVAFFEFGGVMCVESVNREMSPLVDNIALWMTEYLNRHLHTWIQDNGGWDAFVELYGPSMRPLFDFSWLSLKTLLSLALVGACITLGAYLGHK

Regarding `O=C1CCCO1`, the outcome (with BCL2L11 (gene 10018); in test [1]; in test [2]; in [3]; in test [4]; in [5]) was inactive. Further, the result (in test [7]; in test [8]; in the test with CYP2C9 (gene 1559); with CYP2E1 (gene 1571); in [9]; in test [10]) was inactive. Besides, the molecule was classed as inactive in test [11], in [12] and in test [13]. In addition, the AC50 with Caspase-3 (Homo sapiens) was 50 µM (active); in [6], 78.5 µM (active); in the test with CYP4A11 (gene 1579), 0.0449 µM (active).
For the molecule `CC(C)(C)OOC(=O)c1ccccc1`, the outcome (in the test with BCL2L11 (gene 10018); in test [1]; in [2]; in test [3]; in the test with Caspase-3 (Homo sapiens); in [4]) was inactive. Besides, the molecule was called inactive (in test [5]; in test [6]; in test [7]; in test [8]; with CYP2C9 (gene 1559); with CYP2E1 (gene 1571)). Moreover, the call (with CYP4A11 (gene 1579); in [9]; in test [10]; in test [11]; in test [12]; in [13]) was inactive.
With `O=Cc1ccco1`, the molecule was called inactive (in the test with BCL2L11 (gene 10018); in test [1]; in test [2]; in test [3]; with Caspase-3 (Homo sapiens); in [4]). The result (in test [5]; in test [6]; in test [8]; in the test with CYP2C8 (gene 1558); with CYP2C9 (gene 1559); with CYP2E1 (gene 1571)) was inactive. Also, the result (with CYP4A11 (gene 1579); in [9]; in test [10]; in test [11]; in test [12]; in test [13]) was inactive.
For `Oc1ccc2ccc3cccc4ccc1c2c34`, the molecule was called inactive (with BCL2L11 (gene 10018); in test [1]; in [2]; in [3]; with Caspase-3 (Homo sapiens); in [4]). Also, the molecule was classed as inactive (in test [6]; in [7]; in [8]; with CYP2C9 (gene 1559); in the test with CYP4A11 (gene 1579); in test [9]). For the same molecule, the call in test [10], in [11], in test [12] and in [13] was inactive. In addition, the AC50 in [5] was 11.5 µM (active); in the test with CYP2E1 (gene 1571), 50 µM (active).
In the case of `C[N+](C)(C)CC1CO1` (stereo not given), the molecule was called inactive (with BCL2L11 (gene 10018); in test [1]; in [2]; in test [3]; with Caspase-3 (Homo sapiens); in test [4]). For the same molecule, the outcome (in test [5]; in [6]; in test [7]; in [8]; in the test with CYP2C9 (gene 1559); with CYP2E1 (gene 1571)) was inactive. Besides, the outcome (with CYP4A11 (gene 1579); in test [9]; in [10]; in test [11]; in test [12]; in test [13]) was inactive.
For `CC(C)N(Cc1ccccc1)C(=O)C(C)(C)C`, the result (with BCL2L11 (gene 10018); in [1]; in [2]; in [3]; with Caspase-3 (Homo sapiens); in test [4]) was inactive. For the same molecule, the call (in [5]; in [6]; with CYP2C9 (gene 1559); with CYP4A11 (gene 1579); in test [9]; in [11]) was inactive. Further, the result in test [12] was inactive. The AC50 is 2.31 µM (active) in test [7], 11.1 µM (active) in [8], 19.6 µM (active) with CYP2E1 (gene 1571) and 11.5 µM (active) in test [13].
Regarding `Clc1ccc(Cl)c(Cl)c1`, the result (with BCL2L11 (gene 10018); in [2]; in [4]; in test [5]; in test [6]; in [7]) was inactive. Moreover, the outcome (in test [8]; in the test with CYP2C9 (gene 1559); in the test with CYP4A11 (gene 1579); in test [10]; in [11]; in test [12]) was inactive. In addition, the result in test [13] was inactive. For the same molecule, the AC50 in test [1] is 50 µM (active); in test [3], 50 µM (active); with Caspase-3 (Homo sapiens), 50 µM (active); with CYP2E1 (gene 1571) it was 50 µM (active); in test [9] it was 9.92 µM (active).
